PubChem BioAssay (EPA / NIEHS)
Results filed as inconclusive are left out. Calls of active or inactive are those of the source. How the source made its calls: active means hit-call score of the fitted dose curve at least 0.9, where 1 is the maximum; inconclusive means response in the unintended direction; inactive means score below 0.9.

Molecular target: Androgen Receptor/SRC-1 Co-activator, AR (gene 367) (UniProt P10275)
Test: OT_AR_ARSRC1_0480: Odyssey Thera (OT) 8-hour HEK293T Protein-Complementation Assay for Androgen Receptor/SRC-1 Co-activator (AID 2283354);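 further: hits raise the complementation signal above DMSO so AC50 marks enhancers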
Procedure, shortened: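 Split-Venus PCA, stable HEK293T, AR/SRC-1 fusions; 8 h exposure. Readout: 488nm N/C fluorescence ratio, ≥400 cells/image; fitted upward vs DMSO baseline.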

Androgen Receptor/SRC-1 Co-activator, AR (gene 367), sequence (P10275 whole entry, looked up): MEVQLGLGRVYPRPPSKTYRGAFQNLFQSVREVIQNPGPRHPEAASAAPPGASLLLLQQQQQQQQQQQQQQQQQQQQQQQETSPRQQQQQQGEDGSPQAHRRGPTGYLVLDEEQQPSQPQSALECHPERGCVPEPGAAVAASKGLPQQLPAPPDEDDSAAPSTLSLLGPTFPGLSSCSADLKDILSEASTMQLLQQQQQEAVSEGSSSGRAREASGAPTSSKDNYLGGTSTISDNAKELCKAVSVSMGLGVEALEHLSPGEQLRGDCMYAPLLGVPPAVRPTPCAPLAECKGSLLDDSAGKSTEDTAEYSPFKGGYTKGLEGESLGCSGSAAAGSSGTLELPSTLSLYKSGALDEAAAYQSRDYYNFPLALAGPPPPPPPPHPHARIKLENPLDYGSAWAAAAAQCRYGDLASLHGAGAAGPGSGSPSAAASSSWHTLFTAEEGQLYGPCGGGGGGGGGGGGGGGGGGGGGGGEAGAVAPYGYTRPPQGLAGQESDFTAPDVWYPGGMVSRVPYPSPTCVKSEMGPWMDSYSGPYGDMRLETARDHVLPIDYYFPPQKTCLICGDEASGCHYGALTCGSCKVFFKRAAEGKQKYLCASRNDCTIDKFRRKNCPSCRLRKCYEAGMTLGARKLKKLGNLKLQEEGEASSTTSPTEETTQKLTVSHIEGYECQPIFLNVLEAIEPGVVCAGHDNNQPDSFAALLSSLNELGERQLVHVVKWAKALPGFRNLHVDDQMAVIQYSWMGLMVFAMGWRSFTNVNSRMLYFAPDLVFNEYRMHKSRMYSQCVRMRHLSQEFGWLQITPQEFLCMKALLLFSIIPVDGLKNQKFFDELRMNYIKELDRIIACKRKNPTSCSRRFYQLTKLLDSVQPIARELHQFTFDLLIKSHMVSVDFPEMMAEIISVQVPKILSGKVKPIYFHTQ

Which outcome does the source give for `CC(CC=O)CCCC(C)(C)O` (stereo unspecified) here?
Its outcome is “inactive”.

`CC(C)c1ccc2c(C(C)C)cc(C(C)C)c(S(=O)(=O)O)c2c1` was tested. Which outcome did it give?
Its outcome is “inactive”.

With `Oc1ccc(Cl)cc1Cc1cc(Cl)ccc1O` as the compound, how does the AC50 read?
The AC50 was 55.5 µM (active).

Which outcome does the source give for `CC(C)c1ccc2cc(C(C)C)ccc2c1` here?
The outcome was “inactive”.

With `CCCc1ccc(OC)cc1` as the compound, how does the outcome read?
The outcome was “inactive”.

With `CCCCC/C=C\CCC=O` as the compound, how does the outcome read?
Its outcome is “inactive”.

Which outcome does the source give for `CC(C)=CCC[C@H](C)CCO` here?
The outcome was “inactive”.

With `O=c1cc(-c2ccccc2)oc2ccccc12` as the compound, how does the outcome read?
Its outcome is “inactive”.

How did the outcome turn out when `CC(C)(C)c1ccc(-c2ccc(C(C)(C)C)cc2)cc1` was run?
Its outcome is “inactive”.

Molecular target: rat Mineralocorticoid Receptor (MR), Nr3c2 (gene 25672) (UniProt P22199)
Test: NVS_NR_rMR: NovaScreen (NVS) Nuclear Receptor Binding Assay for rat Mineralocorticoid Receptor (MR) (AID 2283355)
Procedure, shortened: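 Radioligand displacement, scintillation readout; tissue source adrenalectomized rat brain supernatant. Read 24 h post-dose. Screened in duplicate at 25 uM, DMSO negative control, controls on every plate; actives re-run in concentration series.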

rat Mineralocorticoid Receptor (MR), Nr3c2 (gene 25672), sequence (P22199 whole entry, looked up): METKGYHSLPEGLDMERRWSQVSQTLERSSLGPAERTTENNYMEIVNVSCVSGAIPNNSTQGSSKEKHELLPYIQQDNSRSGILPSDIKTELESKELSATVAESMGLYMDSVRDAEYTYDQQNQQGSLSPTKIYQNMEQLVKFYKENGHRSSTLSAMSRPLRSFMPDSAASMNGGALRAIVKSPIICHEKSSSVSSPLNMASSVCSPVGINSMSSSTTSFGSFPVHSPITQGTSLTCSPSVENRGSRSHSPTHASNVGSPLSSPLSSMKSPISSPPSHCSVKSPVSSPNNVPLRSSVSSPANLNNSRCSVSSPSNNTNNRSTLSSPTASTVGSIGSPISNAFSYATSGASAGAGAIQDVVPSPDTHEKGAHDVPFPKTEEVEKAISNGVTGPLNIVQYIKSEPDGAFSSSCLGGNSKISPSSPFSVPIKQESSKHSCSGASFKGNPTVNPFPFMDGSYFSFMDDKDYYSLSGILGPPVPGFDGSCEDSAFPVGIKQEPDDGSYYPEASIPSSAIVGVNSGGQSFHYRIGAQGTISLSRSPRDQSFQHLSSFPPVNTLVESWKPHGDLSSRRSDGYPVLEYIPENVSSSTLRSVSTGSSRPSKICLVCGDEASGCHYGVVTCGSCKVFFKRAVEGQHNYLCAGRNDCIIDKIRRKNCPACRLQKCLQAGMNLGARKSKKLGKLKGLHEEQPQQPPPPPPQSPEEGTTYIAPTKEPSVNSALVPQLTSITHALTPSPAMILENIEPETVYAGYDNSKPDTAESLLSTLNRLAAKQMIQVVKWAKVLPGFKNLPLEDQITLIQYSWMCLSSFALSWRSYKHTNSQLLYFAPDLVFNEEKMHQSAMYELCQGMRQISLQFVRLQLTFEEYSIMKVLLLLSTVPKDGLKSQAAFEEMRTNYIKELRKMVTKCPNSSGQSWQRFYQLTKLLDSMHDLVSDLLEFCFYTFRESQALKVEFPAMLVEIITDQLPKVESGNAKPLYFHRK

How did the outcome turn out when `CCCCCCCOC(=O)CCC` was run?
Its outcome is “inactive”.

For `CC(C)(c1cc(Br)c(OCCO)c(Br)c1)c1cc(Br)c(OCCO)c(Br)c1`, which outcome is on record?
Its outcome is “inactive”.

How did the outcome turn out when `C#CC1(O)CC[C@H]2[C@@H]3CCC4=CCCC[C@@H]4[C@H]3CC[C@@]21C` (stereo partly specified) was run?
The outcome was “inactive”.

Molecular target: Estrogen receptor (Homo sapiens) + Estrogen receptor beta (Homo sapiens) (UniProt P03372+Q92731)
Test: OT_ER_ERaERb_1440: Odyssey Thera (OT) 24-hour HEK293T Protein-Complementation Assay for Estrogen Receptor-alpha/-beta Homodimer (AID 2283356);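 further: heteromer of ER alpha and ER beta binding domains; hits raise reporter fluorescence and both agonists and antagonists give an increase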
Procedure, shortened: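 Stable HEK293T PCA line, ERα LBD 310-547 + ERβ LBD 263-489 fused to reporter fragments; 24 h treatment; fluorescence read by laser scanning cytometry; positive fitting direction relative to DMSO.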

Estrogen receptor (Homo sapiens) + Estrogen receptor beta (Homo sapiens), sequence (P03372 whole entry, looked up, the tested form may be a part): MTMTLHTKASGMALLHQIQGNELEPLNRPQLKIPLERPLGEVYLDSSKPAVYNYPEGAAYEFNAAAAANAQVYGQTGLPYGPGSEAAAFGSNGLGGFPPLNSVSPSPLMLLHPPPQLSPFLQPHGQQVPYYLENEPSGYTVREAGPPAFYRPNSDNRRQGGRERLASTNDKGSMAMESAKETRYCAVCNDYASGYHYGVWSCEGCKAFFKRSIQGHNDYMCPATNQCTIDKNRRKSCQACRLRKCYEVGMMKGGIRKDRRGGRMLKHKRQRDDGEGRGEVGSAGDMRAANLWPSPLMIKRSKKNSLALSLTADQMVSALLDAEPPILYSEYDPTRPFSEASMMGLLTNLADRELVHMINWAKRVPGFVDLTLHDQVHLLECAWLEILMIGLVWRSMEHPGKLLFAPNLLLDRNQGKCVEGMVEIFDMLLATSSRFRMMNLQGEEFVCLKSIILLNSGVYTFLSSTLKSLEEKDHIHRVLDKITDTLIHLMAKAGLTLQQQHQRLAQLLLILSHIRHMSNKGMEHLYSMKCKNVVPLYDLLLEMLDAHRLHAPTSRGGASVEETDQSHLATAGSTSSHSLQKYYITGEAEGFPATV
Estrogen receptor (Homo sapiens) + Estrogen receptor beta (Homo sapiens), sequence (Q92731 whole entry, looked up, the tested form may be a part): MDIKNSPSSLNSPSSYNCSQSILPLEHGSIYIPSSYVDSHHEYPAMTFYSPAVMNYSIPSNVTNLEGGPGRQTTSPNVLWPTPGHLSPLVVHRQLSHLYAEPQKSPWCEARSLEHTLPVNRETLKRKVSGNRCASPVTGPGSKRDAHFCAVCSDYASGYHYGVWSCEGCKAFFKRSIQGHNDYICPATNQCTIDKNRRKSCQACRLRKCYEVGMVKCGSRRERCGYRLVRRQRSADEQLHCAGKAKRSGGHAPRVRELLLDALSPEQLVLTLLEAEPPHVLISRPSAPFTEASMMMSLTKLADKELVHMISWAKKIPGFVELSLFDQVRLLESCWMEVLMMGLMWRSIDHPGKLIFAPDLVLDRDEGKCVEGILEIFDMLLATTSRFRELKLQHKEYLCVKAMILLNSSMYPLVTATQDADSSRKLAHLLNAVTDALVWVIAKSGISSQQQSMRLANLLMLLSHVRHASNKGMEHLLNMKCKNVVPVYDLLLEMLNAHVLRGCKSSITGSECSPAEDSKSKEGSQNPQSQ

How did the AC50 turn out when `COC(=O)c1c(C)cc(O)c(C)c1O` was run?
The AC50 was 61.8 µM (active).

Which outcome does the source give for `O=C(O)CCCC[C@@H]1SC[C@@H]2NC(=O)N[C@@H]21` here?
Its outcome is “inactive”.

With `O=C(c1ccccc1)C1CCC1` as the compound, how does the outcome read?
Its outcome is “inactive”.

With `CC(=O)OC(C)C` as the compound, how does the outcome read?
The outcome was “inactive”.

How did the outcome turn out when `O=S1(=O)OC(c2ccc(O)cc2)(c2ccc(O)cc2)c2ccccc21` was run?
The outcome was “inactive”.

How did the outcome turn out when `CC(=O)[C@H]1[C@H](C#N)C[C@H]2[C@@H]3CC=C4C[C@@H](O)CC[C@]4(C)[C@H]3CC[C@@]21C` was run?
Its outcome is “inactive”.

How did the outcome turn out when `O=S(=O)(O)c1ccccc1C=Cc1ccc(-c2ccc(C=Cc3ccccc3S(=O)(=O)O)cc2)cc1` was run?
The outcome was “inactive”.

With `NC(=O)c1ccccc1O` as the compound, how does the outcome read?
The outcome was “inactive”.

For `Oc1ccc(Cl)cc1Cc1cc(Cl)ccc1O`, which AC50 is on record?
The AC50 was 11.9 µM (active).

For `CCCCCCCOC(=O)CCC`, which outcome is on record?
Its outcome is “inactive”.

How did the outcome turn out when `CC(C)c1ccc2cc(C(C)C)ccc2c1` was run?
The outcome was “inactive”.

Which outcome does the source give for `CCCCCCCC/C=C\CCCCCCCC(=O)OCCO` here?
The outcome was “inactive”.

For `CCCc1ccc(OC)cc1`, which outcome is on record?
Its outcome is “inactive”.

`CN(C)c1ccc(N=Nc2ccccc2C(=O)O)cc1` was tested. Which outcome did it give?
The outcome was “inactive”.

`CC/C=C\C/C=C\C/C=C\CCCCCCCC(=O)O` was tested. Which outcome did it give?
Its outcome is “inactive”.

How did the outcome turn out when `CCCCC/C=C\C/C=C\CCCCCCCC(=O)OC` was run?
Its outcome is “inactive”.

Which outcome does the source give for `CC=C1CC2C=CC1C2` (stereo unspecified) here?
The outcome was “inactive”.

How did the outcome turn out when `Cc1ccc(N/N=c2\c(=O)cc/c(=N/Nc3ccc(S(=O)(=O)O)cc3)c2=O)c(C)c1` was run?
Its outcome is “inactive”.

Which outcome does the source give for `CC(C)=CCC[C@H](C)CCO` here?
The outcome was “inactive”.

Which outcome does the source give for `CCCCCCCCCCCCCOP(=O)(O)O` here?
The outcome was “inactive”.

`O=c1cc(-c2ccccc2)oc2ccccc12` was tested. Which AC50 did it give?
Its AC50 is 57.3 µM (active).

How did the outcome turn out when `O=C1CCCC1` was run?
The outcome was “inactive”.

`CC(C)(C)c1ccc(-c2ccc(C(C)(C)C)cc2)cc1` was tested. Which outcome did it give?
Its outcome is “inactive”.

How did the AC50 turn out when `CN(C)c1ccc(C(=N)c2ccc(N(C)C)cc2)cc1` was run?
The AC50 was 18.4 µM (active).
